Test results as given in paper PMC4552634, “A New Set of Chemical Starting Points with Plasmodium falciparum Transmission-Blocking Potential for Antimalarial Drug Discovery” (PLoS ONE, 2015).
The whole screen tested about 13,000 compounds, of which about 3,200 (25%) showed an effect of 50% or more. The list shows a part of the results.

Each compound was assayed on P. falciparum stage V gametocytes. Conditions: 48 h, 5 µM; inhibitor.
Design: BacTiter-Glo ATP luminescence viability of purified stage V gametocytes in 384-well plates, per cent inhibition versus DMSO

Row | Structure (SMILES) | % Inhibition [%]
1 | Cc1noc(-c2ccc3c(c2)CCN(CCC2CCC(NC(=O)c4cc5ccccc5[nH]4)CC2)CC3)n1 (stereo not drawn) [TCMDC-139876] | -74.07
2 | Oc1cccc(Nc2ccnc3cc(-c4cc5ccccc5o4)ccc23)c1 [TCMDC-138287] | -55.42
3 | COc1ccc(-c2ccc(NC(=O)c3cccc(F)c3)cc2)cc1CNC(C)C [TCMDC-132529] | -9.819
4 | Cc1cccc(Nc2nccc(Nc3cccc(C(=O)NCCN4CCOCC4)c3)n2)c1 [TCMDC-124774] | -4.453
5 | CCCCN(C)CC#Cc1ccc(-c2ccc3[nH]c(C)c(Br)c(=O)c3c2)cn1 [TCMDC-136285] | 11.41
6 | Cc1cc(=O)[nH]c2cc(Nc3ccnc(Nc4cccc(C(N)=O)c4)n3)ccc12 [TCMDC-138710] | 20.95
7 | CN1CCN(c2ccnc3cc4c(cc23)N(C(=O)Nc2ccc(-c3ccncc3)c3ccccc23)CC4)CC1 [TCMDC-139371] | 4.895
8 | O=C(CCc1cnc[nH]1)Nc1ccc(-c2ccc(-c3nc4ccc(F)cc4[nH]3)cc2)cc1 [TCMDC-136776] | 4.733
9 | O=C(NCC1CCC(C(=O)NCc2cccc(C(F)(F)F)c2)CC1)c1ccc(O)c(-c2ccc(Cl)c(Cl)c2)c1 (stereo not drawn) [TCMDC-140886] | 8.372
10 | O=C(NCc1cccc(C(F)(F)F)c1)c1ccc(CNC(=O)c2ccc(O)c(-c3ccc(Cl)c(Cl)c3)c2)cc1 [TCMDC-140834] | 9.818
11 | CC(C)CC(=O)N1CCNC[C@@H]1C(=O)NCCSCc1c(F)cccc1Cl [TCMDC-141243] | -23.04
12 | O=C(Nc1ccc(-c2nc3ccccc3[nH]2)cc1)c1cccc([N+](=O)[O-])c1 [TCMDC-123637] | -11.52
13 | Cc1cccc(-n2nc(C)c3c2NC(=O)CC3C(=O)c2ccc(Cl)s2)c1 (stereo not drawn) [TCMDC-124735] | 9.48
14 | Cc1cccc2nc(-c3cccc(-c4cccc(CNCCNC(=O)c5ccnn5C)c4)c3)[nH]c12.O=C(O)C(F)(F)F [TCMDC-133005] | -4.375
15 | COc1ccc(N(c2nc(-c3cc(Cl)ccc3Cl)cs2)C2CCNC2)cc1 (stereo not drawn) [TCMDC-136655] | 0.8137
16 | O=C(Nc1ccsc1)Nc1cccc(-c2cccc(-c3nc4ccc(C(F)(F)F)cc4[nH]3)c2)c1 [TCMDC-133214] | -52.37
17 | COc1ccc2ccccc2c1CCCCN1CCN(CC(c2ccc(F)cc2)N2CCC2)CC1 (stereo not drawn) [TCMDC-135867] | 60.92
18 | CC1(C)N=C(N)N=C(N)N1OCCCNC(=O)c1ccc(C(=O)NCCCON2C(N)=NC(N)=NC2(C)C)cc1 [TCMDC-131677] | 3.216
19 | CC(C)(CC1CCCCC1)NC(=O)[C@H](CC1CCCCC1)Nc1ccc(C#N)c2ccccc12 [TCMDC-136632] | -68.15
20 | N#Cc1ccc2c(c1)CCN(CCC1CCC(NC(=O)c3cccc(-c4ccc(F)cc4)c3)CC1)CC2 (stereo not drawn) [TCMDC-139679] | -51.12
21 | O=C(Nc1nc2cc(S(=O)(=O)NCc3ccc(Cl)c(Cl)c3)ccc2n1CCCN1CCCC1)c1ccc(Cl)cc1 [TCMDC-141622] | 64.1

Row | Structure (SMILES) | % Inhibition [%]
22 | O=C(N[C@H](Cc1ccc(Cl)cc1)C(=O)N1CCN(c2ccnc3cc(Cl)ccc23)CC1)[C@H]1Cc2ccccc2CN1 [TCMDC-141498] | 2.012
23 | CCc1cc(NC2CCN(C)CC2)nc(Nc2cccc(OC)c2)n1 [TCMDC-134002] | 40.04
24 | Cc1ccc(NC(=O)Nc2ccc(S(=O)(=O)c3ccc(NC(=O)Nc4ccc(C)c(Cl)c4)cc3)cc2)cc1Cl [TCMDC-124273] | 85.03
25 | CN(C)CCCOc1cc(NC(=O)Nc2ccc(-c3ccncc3)c3ccccc23)ccc1I [TCMDC-139136] | 21.74
26 | Cc1ccc2c(NC(=O)Nc3ccc(N(C)C)cc3)cc(C)nc2c1 [TCMDC-140144] | -85.96
27 | CC(=O)Nc1ccc(S(=O)(=O)Nc2ccc(Nc3nc(C)cc(N4CCCCC4)n3)cc2)cc1 [TCMDC-124950] | -6.943
28 | Cc1cc2ncc(C(N)=O)c(Nc3ccc(N4CCOCC4)cc3)c2cc1S(C)(=O)=O.Cl [TCMDC-135825] | -8.581
29 | Cc1cc(NC(=O)c2ccc(-c3ccccc3)cc2)no1 [TCMDC-123478] | 45.67
30 | CN(C(=O)C1(c2ccc(Cl)cc2)CC1)C1CCN(CCCCCNC(=O)/C=C/c2ccc(Cl)c(Cl)c2)CC1 [TCMDC-139987] | -12.99
31 | FC(F)(F)c1cc(CNCCCNc2nc3ccncc3[nH]2)ccc1Cl [TCMDC-140508] | -5.854
32 | Nc1nc(N)c2cc(C#Cc3ccc(-c4ccccc4)cc3)ccc2n1 [TCMDC-139006] | -7.862
33 | CC(C)(C)c1ccc(-c2cc3c(ccc4nc(N)nc(N)c43)[nH]2)cc1 [TCMDC-137977] | 117.8
34 | N=C(N)c1ccc(NC(=O)Cc2nc3ccc(C(=N)N)cc3[nH]2)cc1 [TCMDC-131867] | 10.64
35 | COc1ccccc1-c1ccc(C(=O)NCC2CCCN(Cc3cccc(C(F)(F)F)c3)C2)s1 (stereo not drawn) [TCMDC-134360] | 55.62
36 | OC(CN1c2ccccc2Sc2ccccc21)CN(C1CCCCC1)C1CCCCC1 (stereo not drawn) [TCMDC-125553] | 51.78
37 | COc1cc([N+](=O)[O-])ccc1NC(=O)c1cc(Cl)ccc1O [TCMDC-124051] | 28.26
38 | COc1ccc2nccc([C@@H](O)CN3CCC(NCc4ccc(OC)c(NC=O)c4)CC3)c2c1 [TCMDC-141568] | 1.46
39 | Cc1nc2c(-n3cc(Cn4ccnc4)c4ccccc43)ncnc2n1-c1ccc(Cl)cc1Cl [TCMDC-136514] | 37.26
40 | Cc1cccc2[nH]c(-c3cccc(-c4ccc(NC(=O)Nc5ccc6c(c5)OCO6)cc4)c3)nc12 [TCMDC-133163] | -27.37
41 | COc1ccc(CNCc2cccc(-c3cccc(-c4nc5ccccc5[nH]4)c3)c2)cc1 [TCMDC-132716] | -25.62
42 | CC(C)[C@H](NC(=O)c1ccc(O)c(-c2cccc(C(F)(F)F)c2)c1)C(=O)NCCN1CCCCC1 [TCMDC-140815] | 44.47

Row | Structure (SMILES) | % Inhibition [%]
43 | COc1ccc(F)cc1-c1csc(N(c2ccc(F)cc2)C2CCNCC2)n1 [TCMDC-136652] | 68.19
44 | Cc1cccc2[nH]c(-c3cccc(-c4cccc(NC(=O)c5cnc[nH]5)c4)c3)nc12 [TCMDC-136936] | -12.17
45 | COc1ccc(NC(=O)/C=C/c2ccccc2Cl)cc1OCCN1CCC(Cc2cc3ccccc3[nH]2)CC1 [TCMDC-140920] | -36.18
46 | Cc1cc(Nc2ncc(Cl)c(Nc3ccccc3C(N)=O)n2)n[nH]1 [TCMDC-134170] | -34.04
47 | Cn1cnc(CCNC(=O)c2cccc(-c3cccc(-c4nc5cc(C(F)(F)F)ccc5[nH]4)c3)c2)c1 [TCMDC-132496] | 22.81
48 | COc1ccc2nc(C)cc(NC3Cc4ccccc4C3)c2c1.Cl [TCMDC-138978] | 40.25
49 | O=C(/C=C/c1ccc(Cl)c(Cl)c1)NCCCCCN1CCC(NC(=O)Nc2cc(Cl)nc(Cl)c2)CC1 [TCMDC-135889] | -21.96
50 | CC(C)(C)C1CCC(C(=O)c2ccc3ccccc3c2O)CC1 (stereo not drawn) [TCMDC-137495] | 11.22
51 | CCCN=CNc1cc(-c2csc(N=C(N)N)n2)cc([N+](=O)[O-])c1 [TCMDC-137246] | -47.16
52 | CCCCCCNCc1c(O)ccc2c(CNCCCCCC)c(O)ccc12 [TCMDC-137592] | -1.678
53 | COc1ccc(Cl)cc1NC(=O)CN(C)C(=O)c1cnn(-c2ccccc2)n1 [TCMDC-125457] | 95.1
54 | NC(N)=NN=CC(=O)Nc1cccc(C(F)(F)F)c1 [TCMDC-137563] | 10.63
55 | CN(C)CCCN(C)c1cccc2c1nc(-c1cccnc1)n2CCNCc1ccccc1 [TCMDC-133440] | 88.37
56 | CC(C)Cc1cnc2nc(N)nc(N)c2c1 [TCMDC-137923] | 48.38
57 | Cc1ccnc(-n2c(C)cc(C=C3SC(=Nc4ccccc4)N(Cc4ccco4)C3=O)c2C)c1 [TCMDC-125659] | -67.39
58 | COc1cc(C=CC(=O)N2CCN(Cc3cccc(C)c3)CC2)ccc1OCc1c(C)noc1C [TCMDC-125249] | 23.84
59 | NC(=Nc1nc(-c2ccccn2)cc2ccccc12)c1cccc(Cl)c1 [TCMDC-123745] | 62.24
60 | CCc1c(CCNCCCCCCNC(C)(C)Cc2ccc3c(c2CC)OCO3)ccc(OC)c1OC [TCMDC-132055] | 110.7
61 | O=C(CCNc1ccnc(NCCc2ccc(F)cc2)n1)Nc1ccccc1 [TCMDC-134824] | 63.53
62 | COc1cc(OC)c(NC(=O)Nc2ccnc3ccccc23)cc1Cl [TCMDC-139463] | 15
63 | CN1CCN(CCCN(Cc2cccc(-c3ccc(CNC4CCCC4)cc3)c2)C(=O)CCC2CCCC2)CC1 [TCMDC-140750] | 98.64
